# “And” between values parts separate entries of the source, which are not always exact repeats. Equal entries are not always repeated. The whole screen tested about 16,000 compounds, of which about 5,700 (36%) were called active. Not shown: some 24% with an inconclusive outcome. Calls follow the shape of the dose curve; as a rule, active = well fitted curve in the direction sought with a large enough effect; inconclusive = small, poorly fitted or top-dose-only effect, or effect the other way; inactive = no such curve, though single readings can be large or run the other way. This is one part of the list. Some compounds were tested as several samples or in several runs, with calls that do not always agree.
# Target: Cytochrome P450 1A2 (Homo sapiens) (UniProt P05177)
# Assay: Cytochrome panel assay with activity outcomes
# Conditions: recombinant CYP, pro-luciferin dealkylation, luminescence, p450-cyp1a2; series mostly up to 57.1 µM; activity, negative = inhibition: at the top concentration
# % is scaled to controls: 0 for no effect and ±100 for the full control effect.
# Cytochrome P450 1A2 (Homo sapiens), sequence (P05177 whole entry, looked up): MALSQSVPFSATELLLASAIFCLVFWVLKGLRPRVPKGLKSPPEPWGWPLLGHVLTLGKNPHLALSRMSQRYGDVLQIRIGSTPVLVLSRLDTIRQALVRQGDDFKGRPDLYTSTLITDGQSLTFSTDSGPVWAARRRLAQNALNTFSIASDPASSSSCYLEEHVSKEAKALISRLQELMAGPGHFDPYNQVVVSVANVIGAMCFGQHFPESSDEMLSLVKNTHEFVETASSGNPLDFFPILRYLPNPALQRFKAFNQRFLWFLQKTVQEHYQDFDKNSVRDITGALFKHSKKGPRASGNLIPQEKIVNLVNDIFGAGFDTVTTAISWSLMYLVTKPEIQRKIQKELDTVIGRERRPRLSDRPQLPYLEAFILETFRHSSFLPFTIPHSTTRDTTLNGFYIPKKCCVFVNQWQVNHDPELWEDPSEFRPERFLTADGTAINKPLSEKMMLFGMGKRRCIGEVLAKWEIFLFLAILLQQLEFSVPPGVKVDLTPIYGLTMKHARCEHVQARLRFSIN
SMILES,AC50,"activity, negative = inhibition"
COc1ccc2c(Cl)c(C(=O)NCCCn3ccnc3)sc2c1Cl,631 nM (active),–
O=C(Nc1ccc(Nc2ccc3c(c2)C(=O)c2ccccc2C3=O)c2c1C(=O)c1ccccc1C2=O)c1ccccc1,1580 nM (active),–
C[N+]1(CCCC[N+]2(C)CCCCCCC2)CCCCCCC1,–,-10.4% [at 2.29 µM] (inactive)
CCN1/C(=C/c2ccc3cccc(C)c3[n+]2CC)Sc2ccccc21,14100 nM (active),–
CN(C)C(=O)c1ccc(-c2nccc(NCc3cccs3)n2)cc1,15800 nM (active),–
CCOC(=O)c1c(-c2ccccc2)nc2ccccn12,1120 nM (active),–
N#Cc1ccc(CN2CCCC3(CCN(C(=O)c4cccc(F)c4)CC3)C2)cc1,–,1.62% (inactive)
Nc1ccc(S(=O)(=O)NCCS(=O)(=O)O)cc1,–,-3.14% [at 2.29 µM] (inactive)
Cc1ccc(C(=O)NCC2CCCO2)cc1N1CCCC1=O (configuration not stated),–,-17.5% (inactive)
CCOc1ccc(N/N=C(/C#N)C(N)=O)cc1,5010 nM (active),–
CCn1c(=O)[nH]c2ccccc2c1=O,1780 nM (active),–
COc1cnc(-c2ccccc2)nc1Oc1cccc(C)c1,3160 nM (active),–
CC(=O)/C(=N\N=C(N)N)c1ccccc1,–,-17.2% [at 2.29 µM] (inactive)
CN(C)/C=C/C(=O)c1ccc(Cl)cc1,4470 nM (active),–
CC(=O)N(C[C@@H](C)C(=O)O)c1c(I)cc(I)c(N)c1I,inactive,–
Clc1ccc([C@H](Cn2ccnc2)OCc2csc3c(Cl)cccc23)c(Cl)c1,6310 nM (active),–
CN1c2ccccc2C(C)(C)C12C=Nc1c(cc(N3CCOCC3)c3ccccc13)O2 (configuration not stated),–,-29.8% (inactive)
NC[C@@H]1O[C@H](C23CC4CC(CC(C4)C2)C3)Cc2c1ccc(O)c2O,inactive,–
Cc1cccc(NC(=O)Cn2c(=O)oc3ccccc32)c1,15800 nM (active),–
Oc1c(Br)cc(CN(Cc2cc(Br)c(O)c(Br)c2)C2CCCCC2)cc1Br,–,-5.68% [at 2.29 µM] (inactive)
FC(F)(F)c1nc(N2CCCC2)ncc1-c1nnnn1-c1ccccc1,–,-21.7% (inactive)
Cn1c2c(c(=O)n(C)c1=O)CN(CCN1CCNCC1)CN2,–,-2.63% (inactive)
CCCN(CCC)CCCNS(=O)(=O)c1cc(Br)cc2c1N(C(C)=O)CC2,–,-17.8% (inactive)
CC(C)COc1ccc(C(=O)Nc2scc(-c3ccc(Cl)cc3Cl)c2C(N)=O)cc1,–,-16.6% (inactive)

SMILES,AC50,"activity, negative = inhibition"
O=C(CN(Cc1ccccc1Cl)C(=O)c1ccc(CN2CCOCC2)o1)NCC1CCCO1 (configuration not stated),–,0.687% (inactive)
CC(C)C[C@H](NC(=O)[C@@H](O)[C@H](N)Cc1ccccc1)C(=O)O,–,-28% (inactive)
CCOC(=O)C1CCCN(C(=O)C2CCN(S(=O)(=O)N3CCC4(CC3)OCCO4)CC2)C1 (configuration not stated),–,-7.11% (inactive)
CN1C(C(=O)Nc2ccccn2)=C(O)c2ccccc2S1(=O)=O,inactive and 20 µM (active),–
COc1ccccc1S(=O)(=O)Nc1ccc(-c2nnc3n2CCCCC3)cc1,–,0.614% (inactive)
COCCn1c(=O)c(-c2cccs2)nc2cnc(N(C)C)nc21,2000 nM (active),–
N#CC(c1ccc(Cl)cc1)c1nc2ccccc2nc1C(F)(F)F (configuration not stated),1580 nM (active),–
CCOC(=O)CCN1C(=O)[C@H]2[C@H]3[C@H](O)[C@H](O)C/C(=N/OC/C=C(\C)CCC=C(C)C)[C@H]3CC[C@@H]2C1=O,–,1.64% [at 11.4 µM] (inactive)
CC1CCN(CCCCOc2ccccc2[N+](=O)[O-])CC1,–,-15.7% (inactive)
O=C1NCCc2c1[nH]c1ccccc21,2820 nM (active),–
O=C(Nc1ccc(Cl)cc1)OCc1cc(-c2ccccc2Cl)on1,447 nM (active),–
CCOC(=O)c1c(C)nc2sc3c(=O)n(-c4ccc(C)cc4)cnc3c2c1-c1ccc(OC)cc1,–,12.7% (inactive)
O=C(Nc1ccc2c(c1)nc1n2CCN(C2CCCCC2)C1)NC1CCCCC1,–,-13.4% (inactive)
COc1cc(OC)c(NC(=S)Nc2cccc(C(C)=O)c2)cc1Cl,6310 nM (active),–
Cc1ccc(COn2c(-c3ccc(Cl)cc3)nc3ccc([N+](=O)[O-])cc32)cc1,398 nM (active),–
Cc1ccc([C@@H](O)c2cnc(C)n2Cc2ccccc2)cc1,–,-10.8% [at 11.4 µM] (inactive)
CN(C)CCOC(=O)c1ccc(N)cc1,–,1.14% [at 11.4 µM] (inactive)
Cc1ccc(C(=O)N2CCN(C3c4cccc5cccc(c45)C3NS(=O)(=O)c3ccccc3)CC2)cc1 (configuration not stated),–,-17.6% (inactive)
CCCCCCCCC(=O)N/N=C/c1cccc(Br)c1,891 nM (active),–
NC(=O)c1ccccc1-c1nc(-n2ccnc2)c2ccccc2n1,2510 nM (active),–
COc1ccc(C(=O)c2ccccc2)cc1Br,10000 nM (active),–
CN(C)Cc1ccccc1-c1cc(Nc2ccccc2)ncn1,15800 nM (active),–
Cc1c(CCO)c(=O)n(-c2ccccc2)n1S(=O)(=O)c1c(Cl)cc(Cl)cc1Cl,12600 nM (active),–

# — PubChem BioAssay AID1851 (National Center for Advancing Translational Sciences (NCATS), 2009)
